This is a sample that favours compounds with a hit; in the whole collection about 4.2% have one here.
tim10-1 inh: tim10-1 yeast growth inhibition | S. cerevisiae tim10-1 ts strain growth, BacTiter-Glo, 24 h | inhibition, % at 20 µM | hit rate 2.2% among 330,000;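 active means inhibition of at least 40%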;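 further: mutant grown at 25 °C; 0% = DMSO wells with yeast and 100% = wells holding no yeast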
NALP3 yeast inh: NALP3 inhibition in yeast. Yeast reconstituted NLRP3/ASC/caspase-1, beta-gal luminescence, 24 h. inhibition, % at 10 µM. hit rate 0.39% among 330,000;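 active means inhibition of 50% or more; inactive means inhibition below 50%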;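 further: plate controls were induced DMSO wells for no effect and uninduced yeast grown without galactose for full effect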
V-ATPase pHluor: yeast V-ATPase proton transport regulation by pHLuorin. S. cerevisiae, pHLuorin cytosolic pH fluorescence. response, % at 10 µM. hit rate 0.37% among 350,000. AID 504577; in the data active means response mostly above about 7.3%, no sharp cut-off; inactive means mostly below about 5.4%; further: actives read high
NALP1 yeast inh: NALP1 inhibition. inhibition, % at 10 µM. hit rate 0.61% among 280,000. S. cerevisiae NALP1/ASC/caspase-1 growth, X-gal OD620, 72 h; in the data active means inhibition mostly above about 24%, no sharp cut-off; inactive means mostly below about 32%
tim23-1 inh: inhibits growth of tim23-1 mutant yeast; S. cerevisiae tim23-1 growth, BacTiter-Glo luminescence, 24 h; inhibition, % at 20 µM; hit rate 1.3% among 330,000;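 active means growth inhibition of the mutant yeast at or above 50%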;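 further: temperature-sensitive mutant grown at 25 °C; plate controls were DMSO-treated mutant yeast for no effect and medium wells lacking yeast for full effect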
TIM10 inh: growth inhibitors of TIM10 yeast strain. S. cerevisiae TIM10 strain growth, BacTiter-Glo luminescence, 24 h. inhibition, % at 10 µM. hit rate 1.4% among 330,000. AID 463195;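 active means inhibition of 40% or more at the single tested concentration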;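 further: wild-type TIM10 isogenic control strain grown at permissive 25 °C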
TIM10 conf: TIM10 yeast growth inhibition, confirmed | S. cerevisiae tim10 strain growth, BacTiter-Glo luminescence, 24 h | shares compounds with TIM10 inh | hit rate 63% among 4,600 | inhibition, % at 10 µM;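 active means inhibition of yeast growth at or above a set limit in either of two replicates at 10 µM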;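 further: this counterscreen used the strain with wild-type TIM10; 0% = yeast with DMSO and 100% = medium wells lacking yeast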
tim23-1 confirm: tim23-1 yeast growth inhibition, confirmed | shares compounds with tim23-1 inh | S. cerevisiae tim23-1 growth, BacTiter-Glo luminescence, 24 h | inhibition, % at 20 µM | hit rate 83% among 4,400;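 active means inhibition above about 39% in either of two replicate wells at 20 µM, limit read from the data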;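 further: temperature-sensitive tim23-1 mutant grown at 25 °C; 0% = DMSO wells with yeast and 100% = medium wells without yeast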
An asterisk follows results filed as active; nt = no result given.

SMILES	tim10-1 inh	NALP3 yeast inh	V-ATPase pHluor	NALP1 yeast inh	tim23-1 inh	TIM10 inh	TIM10 conf	tim23-1 confirm
N/C(=N\OC(=O)c1cccc2ccccc12)c1cccc([N+](=O)[O-])c1	33	23	3	-4	22	6	nt	nt
O=C(NCc1ccccc1)C1CC(=O)N(C2CCCCC2)C1 (stereo not drawn)	10	19	4	0	7	10	nt	nt
CCOc1ccccc1CNC(=O)c1ccc(NC(=O)C2=C(C)OCCS2)cc1	33	16	4	7	20	-20	nt	nt
NNc1nc2c(Cl)c(Cl)ccc2s1	22	8	6	32	68*	41*	28*	52*
O=C(Nc1cc(-c2nc3ncccc3o2)ccc1Cl)c1ccc([N+](=O)[O-])o1	27	14	0	-5	86*	43*	28	86*
CCC(C(=O)Nc1ccc2c(c1)OCCO2)n1c(=O)[nH]c2ccccc2c1=O (stereo not drawn)	-13	7	3	-1	-3	3	nt	nt
COc1ccc(S(=O)(=O)N2CCC(C(=O)Nc3ccc(S(=O)(=O)N4CCCC4)cc3)CC2)cc1OC	8	-2	-1	nt	14	0	nt	nt
CCCc1cc2c(cc1NC(=O)c1ccco1)OCO2	-5	22	2	0	-7	-17	nt	nt
COc1ccccc1[C@]1(C)ON(c2ccccc2C(F)(F)F)C1=O	-51	16	-2	nt	69*	63*	58*	-55
CCOc1ccc(OCCC(=O)OCC(=O)N2CCN(S(=O)(=O)c3ccc(Cl)cc3)CC2)cc1	36	11	5	2	30	22	nt	nt
CCc1ccc(/C=N/n2c(COc3ccccc3)n[nH]c2=S)cc1	28	30	-1	6	61*	44*	42*	37
CCOc1ccccc1N(CC(=O)NC(C)(C)C)C(=O)CCC(=O)Nc1nccs1	9	6	7	4	15	-5	nt	nt
CCOc1ccc(NS(=O)(=O)c2ccc(C)c(C(=O)NCCCn3ccnc3)c2)cc1	0	2	-2	-4	6	-18	nt	nt
O=C(c1ccc(Cl)cc1)C(CN1CCCCC1)c1ccccc1 (stereo not drawn)	19	18	2	35	62*	58*	63*	-44
COc1ccc(-n2c(SCC(=O)Nc3cc(C)on3)nc3c(c2=O)SC(C)C3)cc1 (stereo not drawn)	nt	nt	-3	nt	nt	nt	nt	nt
O=C(Nc1ccc2c(c1)OCO2)C1CCCN1C(=O)Nc1ccccc1 (stereo not drawn)	-24	-5	3	2	-3	8	nt	nt
C/C(N=Nc1nc2ccccc2s1)=N\Nc1ccccc1O	36	26	-2	nt	47	21	nt	nt
Cc1ccc(NC(=O)ON=C2CCCC2)cc1	0	23	1	14	53*	54*	68*	47*
COc1ccccc1NC(=S)N/N=C1\CC(C)(C)Oc2ccc(O)cc21	9	37	1	-3	6	19	nt	nt
Nc1c(C(=O)Nc2ccccc2)sc2nc(-c3ccco3)ccc12	36	15	-2	1	64*	67*	63*	85*
CN(C)c1ccc(N=Nc2ccc3ncccc3c2)cc1	nt	nt	-1	nt	nt	nt	nt	nt
Cc1ccc2[nH]cc(C(=O)CN3CCN(C)CC3)c2c1	-2	0	2	-1	-2	-12	nt	nt
CN(C)S(=O)(=O)c1cccc(-c2cn3ccccc3n2)c1	17	-4	2	9	23	11	nt	nt
Cc1ccc(CN2CCNC(=O)C2CC(=O)N(C)C2CCCCC2)cc1 (stereo not drawn)	10	12	0	2	11	1	nt	nt
N#C/C(=C/c1cccc(O)c1)C(=O)NCc1ccc(Cl)cc1	37	9	-1	23	77*	71*	77*	75*
SMILES	tim10-1 inh	NALP3 yeast inh	V-ATPase pHluor	NALP1 yeast inh	tim23-1 inh	TIM10 inh	TIM10 conf	tim23-1 confirm
CCOC(=O)c1cnc(-n2nc(C)cc2C)nc1NC1CCCC1	39	30	6	19	52*	45*	51*	44*
CCC/C=C/c1ccc(CN2C(CC(C)C)C(=O)N(Cc3cn(CC4CCCCC4)nn3)CCS2(=O)=O)cc1 (stereo not drawn)	nt	nt	-4	nt	nt	nt	nt	nt
Oc1ccc(/C=N/Nc2ncc(Br)cn2)c(O)c1	32	20	-2	21	70*	67*	-26	67*
CC(=O)Nc1ccc(SCC(=O)c2cc(C)n(-c3ccccc3)c2C)cc1	35	2	0	28	54*	48*	44*	53*
N#Cc1nc(NCC(F)F)nc(Nc2cc(F)cc(F)c2)n1	39	18	2	nt	69*	42*	50*	65*
Cc1ccc(/C=C/C(=O)Nc2ccc(S(=O)(=O)Nc3onc(C)c3C)cc2)cc1	0	25	-3	-13	13	4	nt	nt
N#Cc1nc(COc2ccccc2)oc1N1CCN(Cc2ccccc2)CC1	30	1	-2	12	33	20	nt	nt
CC(C)CC(C(=O)N1CCOCC1)N1Cc2ccccc2C1=O (stereo not drawn)	6	8	2	-22	10	-4	nt	nt
Cc1ccc(-c2nc3ccccc3[nH]2)s1	0	46	-1	18	51*	40*	26	71*
COc1ccc(-n2c(C)cc(C(=O)CSc3ccc(NC(C)=O)cc3)c2C)cc1	30	3	-3	25	62*	41*	31	49*
COc1ccc(Nc2nc3ccc(C)cc3n3cnnc23)cc1Cl	19	30	2	9	29	9	nt	nt
CCOc1ccc(C2=NNC(c3cccs3)=Nc3ccc(OC)cc32)cc1	30	26	0	-13	64*	55*	43*	70*
Cc1cc(-c2ccccc2)nc(N/N=C/c2ccc(O)cc2O)n1	35	30	4	3	64*	57*	61*	70*
O=C(/C=C/Sc1ccccc1)c1ccccc1	22	38	2	6	66*	59*	65*	81*
Brc1ccc2ncnc(Nc3cccc4ccccc34)c2c1	28	43	-1	23	73*	41*	29	47*
Cc1nn2c(NCc3ccccn3)c3c(nc2c1-c1ccccc1)CCC3	25	20	-4	nt	56*	55*	52*	57*
O=C(CSc1nc2ccccc2s1)N/N=C/c1ccco1	0	6	-3	35	5	-4	nt	nt
CC[C@]1(c2ccccc2OC)ON(c2ccccc2C(F)(F)F)C1=O	25	36	nt	nt	57*	40*	69*	62*
CC(C)c1ccc(NC(=O)N2CCc3ccccc3C2)cc1	24	14	-2	13	52*	45*	31*	50*
COC(=O)c1cc(S(=O)(=O)C(C)C)c(S(C)=O)s1 (stereo not drawn)	21	-6	0	0	8	20	nt	nt

Compound activity: PubChem, several laboratories
